The list is not random: actives were taken first. Their share in the collection is about 2.1%.
Env fusion inh = HIV envelope-mediated fusion inhibition. HeLa-JRFL Env/CEM21 cell fusion, luciferase. inhibition, % at 12.3 µM. actives 1.1% (n = 360,000). AID 651610;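 active = mean replicate inhibition score of at least 50 and every replicate individually at or above 50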;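 also: 0% = plate neutral controls and 100% = maraviroc near 300 nM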
NSD2 inh = NSD2 (human) methyltransferase inhibition; O96028; NSD2 peptide methylation, AlphaScreen, 120 min; inhibition, % at 12.5 µM; actives 0.54% (n = 310,000); in the data active = inhibition above about 50%
MLL AF4-AF9 inh = MLL-AF4/AF9 protein interaction inhibition. P42568. AlphaScreen, biotin-AF4 peptide binding to FLAG-AF9. inhibition, % at 10 µM. actives 0.47% (n = 350,000). AID 651704;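 active = every replicate reaching a set inhibition limit, whatever the replicate mean, cut at about 25% in these data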;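 also: 0% = plate neutral control median and 100% = total signal loss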
Target sequence (P42568 whole entry, looked up): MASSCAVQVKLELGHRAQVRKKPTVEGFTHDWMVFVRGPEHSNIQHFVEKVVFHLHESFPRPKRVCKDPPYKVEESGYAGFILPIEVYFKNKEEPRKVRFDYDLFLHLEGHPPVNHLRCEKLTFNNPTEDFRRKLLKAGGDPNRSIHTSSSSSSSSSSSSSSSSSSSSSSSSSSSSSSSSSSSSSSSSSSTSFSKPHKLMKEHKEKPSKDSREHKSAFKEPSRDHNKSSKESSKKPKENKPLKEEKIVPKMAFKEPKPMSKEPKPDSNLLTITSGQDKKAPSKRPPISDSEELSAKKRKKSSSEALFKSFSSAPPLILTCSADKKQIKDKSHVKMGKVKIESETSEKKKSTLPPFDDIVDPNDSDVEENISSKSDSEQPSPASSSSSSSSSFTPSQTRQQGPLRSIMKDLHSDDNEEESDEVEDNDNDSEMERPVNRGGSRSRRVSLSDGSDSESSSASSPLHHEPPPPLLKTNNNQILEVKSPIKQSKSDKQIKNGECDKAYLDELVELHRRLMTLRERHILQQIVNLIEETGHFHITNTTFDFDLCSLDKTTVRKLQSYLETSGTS
PGC1a acetyl inh = modulators of PGC1a acetylation | U2OS PGC1a acetylation, AlphaScreen anti-acetyl-lysine; with virally co-expressed GCN5 acetyltransferase | inhibition, % at 15.6 µM | actives 0.17% (n = 350,000);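 active = every replicate shows inhibition of at least 40%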;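 also: 0% = neutral control wells and 100% = positive control wells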
GSIS activator = primary screen for activators of insulin secretion dependent on glucose, INS-1E cells, GLuc reporter luminescence; INS-1E GLuc reporter insulin secretion, 2-3 h; actives 0.61% (n = 370,000); activation, % at 16.6 µM;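 active = lowest replicate activation of at least 40%, so every replicate reaches that level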;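 also: 0% = median of neutral control wells and 100% = median of IBMX positive control wells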
* marks the source's active call; other numbers are inactive results; ? = inconclusive; . = no result shown; [ ] = dose if it differs, or a comment.

SMILES | Env fusion inh | NSD2 inh | MLL AF4-AF9 inh | PGC1a acetyl inh | GSIS activator
Cc1ccc(S(=O)(=O)N(C)C[C@@H]2Oc3c(NC(=O)c4ccc(-c5nccs5)cc4)cccc3C(=O)N([C@@H](C)CO)C[C@H]2C)cc1 | -109.8[16.7 µM] | . | 2.4 | -5.9 | -3.9
COC(=O)c1cc2c(c3c4cc(OC)ccc4n(S(=O)(=O)c4ccccc4)c13)C(=O)N(C)C2 | 65.2* | . | -0.3 | . | .
CCc1cccc(C)c1NC(=O)COC(=O)c1cc([N+](=O)[O-])ccc1N1CCOCC1 | -5.5 | -0.7 | -16.7 | -12.3 | 4.9
CC(C)(C)n1nnnc1C(c1ccc(F)cc1)N(Cc1ccc(F)cc1)Cc1ccco1 (stereo not given) | 124.2* | -1.3 | . | -48.3 | .
Cc1ccc(F)cc1NC(=O)N1CCN(c2ccnc3cc(Cl)ccc23)CC1 | 22.5 | 0.0 | -1.5 | 5.7 | -11.1
CCCCn1c(CN(C)Cc2ccccc2)nc2c1c(=O)n(C)c(=O)n2C | 72.3* | -1.5 | . | . | .
CN(C)CCOc1ccc(/C(=C(/CCCl)c2ccccc2)c2ccccc2)cc1 | . | . | ? | -108.8 | 104.3*
Cc1ccc(-n2nc3c(=O)n(C(C)C(=O)NCc4ccccc4Cl)nc(C)c3c2C)cc1 (stereo not given) | 1.3 | -8.1 | -0.4 | . | -29.5
COCCN(C(=O)CNC(=O)c1ccco1)C(C(=O)NC1CCCC1)c1ccccc1 (stereo not given) | 25.3 | 3.4 | 0.4 | 20.2 | 21.5
Cc1ccnc(Nc2nc(-c3ccc(O)c(O)c3)cs2)c1 | -53.9 | 17.9 | 40.9* | 26.9 | -12.1
CCCCNCC1CCCO1 (stereo not given) | 1.2 | 0.6 | -0.5 | . | 41.4*
CC(C)NC(=O)C1=NN(c2ccccc2)C(=O)CC1 | 4.2 | -0.7 | 0.1 | 8.2 | -3.2
CCc1nc2c(OCc3ccc(S(C)(=O)=O)cc3)cccn2c1N(C)C(=O)c1ccccc1F | -2.1 | 1.5 | -4.6 | 45.3* | .
C[C@H]1CCCCO[C@H](CN(C)C(=O)Nc2ccc(C(F)(F)F)cc2)[C@@H](C)CN([C@@H](C)CO)C(=O)c2cc(NC(=O)c3ccncc3)ccc2O1 | 56.3*[16.7 µM] | . | -0.5 | 9.2 | -25.9
Cc1ccc2oc(-c3ccc(NC(=O)c4ccc5c(c4)OCO5)cc3)nc2c1 | 24.0 | -2.6 | . | -0.4 | 246.2*
CC(C(=O)NC(C)(C)C)n1c(-c2ccccc2)nc2ccccc21 (stereo not given) | -5.2 | 0.6 | -2.5 | . | .
O=C1CSC(c2c(F)cccc2Cl)N1c1cccc(F)c1 (stereo not given) | 5.6 | -1.4 | . | . | .
CCOC(=O)N(C)c1c(CC)nc2c(OCc3cc(Cl)cc(Cl)c3)cccn12 | 56.0* | 0.6 | 2.1 | -15.0 | .
CC1(C(=O)NS(=O)(=O)c2ccc(F)cc2F)CCN1C(=O)Cc1ccccc1Cl (stereo not given) | 15.3 | -1.3 | 1.4 | . | -15.1
N#Cc1nc(N2CCOCC2)nc(N2CCOCC2)n1 | . | 1.7 | . | 8.7 | 56.9*
CCCCN(CC)CCNC(=O)CCC(=O)Nc1ccc2nc(N3CCN(C)CC3)cc(C)c2c1 | -6.6 | 6.5 | 6.1 | -1.0 | .
C[C@H](CO)N1C[C@H](C)[C@@H](CN(C)Cc2ccccc2)OCCCC[C@H](C)Oc2ccc(NC(=O)Nc3cccc4ccccc34)cc2C1=O | 5.5[16.7 µM] | . | -0.7 | -20.8 | 0.0
COc1ccc(C(=O)Nc2ccc(S(=O)(=O)N3CCc4ccccc43)cc2)cc1 | 62.1* | 3.0 | . | . | .
COc1ccc(/C=C2\CCn3c2nc2ccccc2c3=O)cc1OC | . | . | . | 10.7 | .
Cn1nc(-c2ccccn2)nc2c(=O)n(C)c(=O)nc1-2 | 68.0* | . | -7.4 | 79.6* | 14.5
SMILES | Env fusion inh | NSD2 inh | MLL AF4-AF9 inh | PGC1a acetyl inh | GSIS activator
COC(=O)c1sc(NC(=O)c2cc(-c3ccccc3)nc3ccccc23)c(C#N)c1C | . | . | . | 6.5 | .
CCCCn1nc(C(=O)NC2CCCCCC2)c2ccccc2c1=O | 21.0 | -3.9 | -2.6 | -1.1 | 2.0
C[C@H]1CN([C@@H](C)CO)C(=O)Cc2cc(N(C)C)ccc2O[C@H]1CN(C)Cc1ccc(Oc2ccccc2)cc1 | -21.9[16.7 µM] | . | 48.2* | 1.6 | -7.4
C[C@H]1CCCCO[C@H](CN(C)C(=O)Nc2cccc3ccccc23)[C@@H](C)CN([C@@H](C)CO)C(=O)c2cc(NS(=O)(=O)c3ccc(F)cc3)ccc2O1 | 87.2*[16.7 µM] | . | 4.0 | -3.6 | 9.3
CN(C)c1ccc(O)c2c1CC1CC3[C@@H](N(C)C)C(=O)C(C(N)=O)C(=O)[C@]3(O)C(=O)C1C2=O (stereo not given in full) | 86.8* | . | 0.7 | -3.1 | .
CC(=O)c1c(C)[nH]c(C(=O)Nc2cccc(C)n2)c1C | . | -0.6 | 2.3 | -2.0 | -7.3
CCOC(=O)N(C)c1c(CC)nc2c(OCc3ccc(F)c(F)c3)cccn12 | 17.0 | 5.6 | 3.6 | 13.1 | -21.9
